Laboratory results published in ChEMBL document CHEMBL3988442, “University of Dundee, Small-Polar-MMV Screening Library” (2021).

Experiments:
Assay type in all cases: functional
Design in all cases: scale not given: direction of the effect not stated beside the values
Details in all cases: 30 µM
[1] = biological target: T1, Aspartate--tRNA(Asp/Asn) ligase (Mycobacterium tuberculosis (strain ATCC 25618 / H37Rv)) (UniProt P9WFW3); experiment: Assay for Asp RNA synthetase-1 from Mycobacterium tuberculosis; further: in the data most compounds retested in dose-response had high values
T1 sequence (whole entry): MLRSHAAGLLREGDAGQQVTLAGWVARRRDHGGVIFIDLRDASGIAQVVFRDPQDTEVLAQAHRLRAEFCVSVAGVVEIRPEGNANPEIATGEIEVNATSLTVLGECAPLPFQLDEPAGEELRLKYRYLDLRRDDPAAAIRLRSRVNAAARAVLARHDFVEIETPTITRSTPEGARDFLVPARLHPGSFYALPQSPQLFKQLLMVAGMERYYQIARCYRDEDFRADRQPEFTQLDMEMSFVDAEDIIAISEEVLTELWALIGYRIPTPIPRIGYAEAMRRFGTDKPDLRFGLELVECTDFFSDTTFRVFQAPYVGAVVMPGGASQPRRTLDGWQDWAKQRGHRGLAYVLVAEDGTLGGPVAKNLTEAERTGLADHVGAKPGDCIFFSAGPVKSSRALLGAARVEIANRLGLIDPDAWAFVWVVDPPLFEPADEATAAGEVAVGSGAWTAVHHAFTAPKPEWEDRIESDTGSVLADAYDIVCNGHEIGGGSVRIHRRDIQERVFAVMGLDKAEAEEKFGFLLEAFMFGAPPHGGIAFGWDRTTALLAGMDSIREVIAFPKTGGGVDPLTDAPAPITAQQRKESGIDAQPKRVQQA

[2] = biological target: Shiga toxin 2 (Escherichia coli O157:H7) (UniProt P09385+P09386); experiment: E. coli 0.157:H7 Shiga Toxin SOP - stx2 screening assay
[3] = biological target: AMP-activated protein kinase, AMPK (Homo sapiens) (UniProt P54646+O43741+P54619+Q9UGJ0+Q9Y478+Q13131+Q9UGI9); experiment: AMP-dependent Kinase enzyme assay. An in vitro enzyme assay that detects ADP turnover that is directly proportional to AMPK activity. This uses naive AMPK that is activated during the assay with MK-8722

Cc1n[nH]c(C)c1-c1cnc(CC2CCN(C)C2)cn1 (configuration not stated)
Percent Effect [1]: -0.897% | Percent Effect [2]: -18.2%

Cn1ccc2ccc(C(=O)N3CCN(C(=O)N4CCOCC4)CC3)cc21
Percent Effect [1]: -0.0331% | Percent Effect [2]: 7.14%

CCn1ccnc1CN1CCN(CC(=O)NC(C)(C#N)C2CC2)CC1 (configuration not stated)
Percent Effect [1]: -4.1% | Percent Effect [2]: 27.2%

Cc1cc(NC(=O)CN2CCN(c3nccs3)C(C)C2)n(C)n1 (configuration not stated)
Percent Effect [1]: 7.92% | Percent Effect [2]: 7.19%

Cc1cc(CN2CCN(CC(O)c3ccccc3)CC2)no1 (configuration not stated)
Percent Effect [1]: -5.08% | Percent Effect [2]: 3.56%

CCc1nc(C2CCCN2CC(=O)Nc2c(C)nn(C)c2C)no1 (configuration not stated)
Percent Effect [1]: 3.31% | Percent Effect [2]: -7.62%

Cc1cc(C)c2[nH]c(C)c(CC(=O)N(C)CCN(C)C)c2c1
Percent Effect [3]: 3.2%

COc1ccc(CN(C)CC2CCCN2c2cccnn2)cc1F (configuration not stated)
Percent Effect [1]: 0.346% | Percent Effect [2]: 3.14%

CNC(=O)[C@@H]1CN(Cc2ccccc2)C[C@H]1C(=O)c1ccc(F)cc1
Percent Effect [3]: 12%

O=C(C1CC1)N1CCc2c(ncnc2N2CCN3CCCC3C2)C1 (configuration not stated)
Percent Effect [3]: -5.38%

N#CCCN(C(=O)CN1CCCC1c1ccsc1)c1ccccc1F (configuration not stated)
Percent Effect [1]: -3.67% | Percent Effect [2]: 4.76%

COCCN(C)C[C@@H]1CN(C(=O)c2cccc(C(F)(F)F)c2)C[C@@H]1CO
Percent Effect [1]: -4.52% | Percent Effect [2]: 8.62%

O=C(NCCOc1cccc(Cl)c1Cl)N1CCC2(CC1)OCCO2
Percent Effect [3]: 1.62%

O=C(O)c1cc(S(=O)(=O)Nc2ccc(Cl)cc2)cc2c1OCCO2
Percent Effect [1]: 0.0437% | Percent Effect [2]: -7.1%

CCN(CCC(F)(F)F)C(=O)Nc1cccc(N2CCOCC2)c1
Percent Effect [1]: 1.08% | Percent Effect [2]: -51.5%

COCCC(=O)N1CCC(c2noc3nc(C)cc(C(F)(F)F)c23)CC1
Percent Effect [1]: 1.68% | Percent Effect [2]: 8.3%

CN1CC(c2ccccc2)CC2(CCN(CC(=O)N(C)C)CC2)C1 (configuration not stated)
Percent Effect [1]: -3.52% | Percent Effect [2]: 15.8%

O=C(COCc1ccccc1)N1CCC(OCc2cccnc2)CC1
Percent Effect [1]: -4.62% | Percent Effect [2]: 11.5%
